Screens: PubChem BioAssay, National Center for Advancing Translational Sciences (NCATS)
Shown are actives, neighbours in structure and some others; about 11% of the full set was active somewhere.
Pf growth 96h: Primary qHTS for delayed death inhibitors of the malarial parasite plastid, 96 hour incubation; P. falciparum luciferase reporter growth, 96 h; Potency, µM (highest dose often 28.7 µM), usual class: inhibitors; 6.9% of 320,000 active; AID 504834, 2011
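P. falciparum expressing integrated firefly luciferase grown in erythrocytes (2% hematocrit, 0.05% parasitemia final) with compounds for 96 hours at 37 C, 5% CO2. Growth inhibition read as loss of luminescence after adding luciferase detection reagent.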
AMA1-RON2 inh: qHTS for Inhibitors of AMA1-RON; Towards Development of Antimalarial Drug Lead: Primary Screen | AlphaScreen AMA1-biotinylated RON2 peptide binding | Potency, µM (doses to about 58.2 µM), actives largely listed as inhibitors | 0.2% of 360,000 active | AID 720542, 2013; also: nearly all actives have a fitted effect of over 45% in size
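AMA1 (3D7) with his tag at 25 nM final met compounds first, then biotinylated RON2 peptide at 25 nM; detection used donor plus acceptor beads, 10 µg/mL apiece, read by AlphaScreen after 30 min at room temperature.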
Sm TGR inh: qHTS Assay for the Inhibitors of Schistosoma Mansoni Peroxiredoxins | purified TGR, DTNB reduction, TNB absorbance 405 nm | Potency, µM (doses to about 114 µM), actives largely listed as inhibitors | AID 485364, 2010 | 3% of 360,000 active; also: nearly all actives have a fitted effect of over 60% in size
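TGR 20 nM + NADPH 100 uM (dispensed conc.), cpd preinc 15 min RT; start with NADPH (500 uM addition) then DTNB (15 mM addition). Kinetic TNB absorbance, 405 nm filter. Four-parameter Hill fit across titration.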
NS1 inh: qHTS Assay for Inhibitors of Influenza NS1 Protein Function; Potency, µM (titrated, usually from 46.1 µM); 0.4% of 270,000 active; AID 2326, 2010; calls by dose curve; also: actives are rising curves; nearly all actives have a fitted effect of over 50% in size
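A cell-based growth assay was used: compounds that relieve NS1-induced slow growth of budding yeast raise OD600. Assay medium was yeast nitrogen base with ammonium sulphate and -URA supplement, pH 6.0, with 2% galactose.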
Pf growth 48h: Primary qHTS for delayed death inhibitors of the malarial parasite plastid, 48 hour incubation. P. falciparum luciferase growth in erythrocytes, 48 h. Potency, µM (doses to about 28.7 µM), most hits filed as inhibitors. 5.9% of 310,000 active. AID 504832, 2011
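Luciferase-expressing parasites in RBCs, 2% Hct / 0.1% parasitemia final; RPMI 1640 + 0.5% Albumax; 37 C, 5% CO2, one generation; luminescence read-out, lower signal = inhibition.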
Numbers stand for hits; - = inactive; ? = inconclusive; . = no result shown; [ ] = dose if it differs, or a comment. Unless noted, calls follow the shape of the dose curve; as a rule, active = well fitted curve in the direction sought with a large enough effect; inconclusive = small, poorly fitted or top-dose-only effect, or another doubt; inactive = no such curve, though single readings can be large; an effect the other way counts as inactive or inconclusive.

SMILES | Pf growth 96h | AMA1-RON2 inh | Sm TGR inh | NS1 inh | Pf growth 48h
COc1ccc(/C=C/c2c([N+](=O)[O-])c(=O)n(C)c(=O)n2C)cc1 | 13µM | - | - | . | ?
O=C(NCCc1ccccc1)C1(c2ccccc2)CCCC1 | 13µM | - | - | - | -
Cn1c(SCC(=O)N/N=C/C=C\c2ccco2)nc2ccccc21 | ? | ? | 22.4µM | - | ?
Cc1ccc(NC(=O)c2ccc(NCCCN3CCC(C)CC3)c([N+](=O)[O-])c2)c(C)c1 | ? | - | - | - | 3.3µM
Cc1nnc(NC(=O)CSc2nc3[nH]ncc3c(=O)[nH]2)s1 | - | - | 45µM | - | -
Cn1c(=O)c2c(nc(SCC(=O)N3c4ccccc4CCc4ccccc43)n2C)n(C)c1=O | ? | - | - | - | ?
COc1cc(F)ccc1-c1csc(C(O)(c2ccccc2)C(F)(F)F)n1 (stereo not given) | . | - | . | . | .
CCc1ccc(N2CCN(CCNC(=O)Nc3ccc(OC)cc3)CC2)cc1 | ? | - | - | - | -
COc1ccc(C2=NN(c3nc(-c4ccc(CNC(C)=O)cc4)cs3)C(c3ccco3)C2)cc1 (stereo not given) | ? | - | - | - | 3.7µM
CCOc1ccc(C2c3c(oc4cc(C)c(C)cc4c3=O)C(=O)N2CCCN(C)C)cc1OC (stereo not given) | ? | - | ? | ? | .
COc1ccc(NC(=O)C(c2ccc(OC)cc2)N(C)C(=O)CC2NC(=O)NC2=O)cc1 (stereo not given) | 12µM | - | - | - | -
CC(=O)N1CCc2cc(S(=O)(=O)NC(C(=O)NC(C)c3ccccc3)C(C)C)ccc21 (stereo not given) | ? | - | - | - | -
O=C(c1cc2c(c(-c3cccc(-c4ccncc4)c3)n1)[C@@H](CCO)N(C(=O)c1ccc3c(c1)OCO3)C2)N1CCOCC1 | . | - | . | . | .
Cc1ccc(NC(=O)CSc2nnc(C)s2)c(C)c1 | . | . | - | . | .
CC1(C(=O)OCC(=O)Nc2cc(S(=O)(=O)N3CCOCC3)ccc2Cl)CC1(Cl)Cl (stereo not given) | . | - | . | . | .
Cc1ccc(Nc2c(C(C)C)c(C)c(C#N)c3nc4ccccc4n23)cc1 | . | . | - | . | .
FC(F)(F)c1cc(-c2ccccc2)nc2cc(-c3ccccc3)nn12 | . | . | - | . | .
COC(=O)C1=C(C)N(Cc2ccco2)C(=O)N[C@H]1c1ccccc1 | - | . | 20µM | - | -
O=C(CCCCCn1c(SCC(=O)c2ccccc2)nc2ccccc2c1=O)NCc1ccco1 | - | - | - | - | ?
CCCCNS(=O)(=O)c1ccc(NC(=O)c2c(-c3ccccc3)noc2C)cc1 | . | . | - | . | .
N#Cc1ccc(OCC(=O)OCC(=O)N2CCc3ccccc32)cc1 | . | - | . | . | .
CCCCC(=O)N1CCN(c2nc3c(C)c(C)ccc3s2)CC1 | . | . | - | . | .
CCOc1ccccc1NC(=O)NC1Cc2ccccc2C1 | 8.3µM | - | - | - | ?
CC(=O)N1CCN(C(=S)Nc2ccc(Oc3ccccc3)cc2)CC1 | - | - | - | . | -
CN1C(=O)N(CC(=O)N2CCN(S(=O)(=O)Cc3ccccc3)CC2)C(=O)C12CCCCC2 | - | - | - | . | ?
SMILES | Pf growth 96h | AMA1-RON2 inh | Sm TGR inh | NS1 inh | Pf growth 48h
CCOc1ccc(N(CC(=O)NCc2ccccc2Cl)S(=O)(=O)c2c(C)noc2C)cc1 | ? | - | - | - | 13µM
COc1ccc(S(=O)(=O)N(CC(=O)NCCSc2ccccc2)c2ccc(C)cc2)cc1 | . | . | - | . | .
CCC(=O)Nc1sc(C(=O)Nc2ccccc2F)c(C)c1C(=O)OC | 2.1µM | - | - | - | -
CN(C)CC(C(=O)c1ccccc1)c1ccccc1 (stereo not given) | . | - | 35µM | - | ?
COc1ccc(C(=O)c2ccc(Br)cc2)cc1 | ? | - | - | - | 11.7µM
CCc1ccccc1NC(=O)CN1CCN(CC(=O)Nc2cc(C)ccc2OC)CC1 | - | - | - | - | ?
COc1ccc(OC)c(-n2c(SCC(C)=O)nnc2-c2cccc(S(=O)(=O)N(C)C)c2)c1 | 12µM | - | -[11.4 µM] | - | .
CCOc1cc(S(=O)(=O)N(Cc2ccccc2)Cc2ccccc2)c(OCC)cc1-n1cnnn1 | 6.57µM | - | - | - | ?
C=CCN(C(=O)c1csnn1)C(C(=O)NCc1ccccc1)c1c(F)cccc1Cl (stereo not given) | - | - | - | ? | -
CCCCCNS(=O)(=O)c1cc(C)ccc1OC | 11.7µM | - | - | - | -
CCCCCC(=O)Nc1cccc(-c2nc3ncccc3o2)c1 | . | - | - | - | ?
Cc1ccccc1C(=O)NC1CCN(CC(=O)Nc2ccc(N(C)C)cc2)CC1 | - | - | 40µM | - | -
Cc1onc(-c2c(F)cccc2Cl)c1C(=O)OCC(=O)NCc1ccco1 | . | - | 17.8µM | - | ?
CCOc1ccccc1NC(=O)CN(c1ccc(OC)cc1)S(=O)(=O)c1c(C)noc1C | ? | - | - | - | 9.3µM
O=C1NCCCN1Cc1ccc(Cl)cc1 | - | - | - | - | -
CCn1c(C)cc(C=C2C(=O)c3ccccc3C2=O)c1C | - | - | . | - | -
CC1CCC/C(=C\Nc2ccc(O)cc2)C1=O (stereo not given) | - | - | 40µM | - | -
CCN(CC)C1=CC(=[N+]2CCCC2)CC(C)(C)C1 | 0.37µM | - | - | - | 1.3µM
Cc1cccc(NC(=O)C2CCCN(S(=O)(=O)c3c(C)nn(C)c3C)C2)c1 (stereo not given) | . | - | . | . | .
Cc1cccc(C)c1Nc1nnc(SCc2nc3ccccc3s2)s1 | - | - | - | - | -
Cc1onc(-c2c(Cl)cccc2Cl)c1C(=O)N1CCOCC1 | - | - | - | - | -
Cc1cc(NCCCO)n2c(nc3ccccc32)c1C#N | ? | - | - | - | 10µM
O=[N+]([O-])c1nn(-c2ccc(Cl)cc2)n(O)c1=NCc1ccncc1 | - | - | - | - | 2.9µM
NS(=O)(=O)c1ccc(CCNC(=O)c2cc(-c3ccco3)nc3ccccc23)cc1 | ? | - | 8.9µM | . | ?
COC(=O)c1ccc(NC(=O)c2nc(S(=O)(=O)Cc3cccc(C)c3)ncc2Cl)cc1 | - | - | 6.31µM | - | -
Cc1ccccc1-n1ccnc1SCC(=O)Nc1cccc(S(=O)(=O)NC2=NCCC2)c1 | . | - | . | . | .
